Among all 65,000 compounds or so, about 2,100 (3.2%) showed an effect of 50% or more. The median lay at about -52%. The entries come from a sample that favours strong results as a whole.
The molecules below were run on Plasmodium falciparum (assay: Screen against P. falciparum Asexual Blood Stage (ABS), at 5uM). Settings: tested at 5 uM.
Type: functional, Dd2

| SMILES | INHIBITION [%] |
| --- | --- |
| O=C(C1CCOCC1)N1C[C@H]2CNC[C@H]2C1 | 52.6 |
| Cc1cccc(CN2CCCC23CCNC3)n1 (configuration not stated) | 15.6 |
| CCn1ccnc1CN1CCCN(C(=O)Cc2ccc(C)s2)CC1 | -75.1 |
| CCN(CC)c1nc(Nc2cccc(C(C)O)c2)nc2ccccc12 (configuration not stated) | 84.5 |
| COc1ccc(C(=O)NCCCOC(C)c2ccccc2)c(OC)c1 (configuration not stated) | 78.9 |
| CN(C)C(=O)COC[C@@]12CCC[C@@H]1CNC2 | -23.4 |
| O=C(c1ccno1)N1CC[C@@H]2CN(C3CCOCC3)CCO[C@@H]2C1 | -25 |
| CCc1ncc(C(=O)N2CC[C@H]3CC[C@@H](C2)N3C)cn1 | -3.55 |
| O=C1NC[C@H]2CN(Cc3ccnc4ccccc34)CCN12 | -11.8 |
| COCCCN1CCCN(C(C)C(=O)Nc2cccc(I)c2)CC1 (configuration not stated) | 90 |
| Cc1ccccc1CN1CCCC1c1cccc(Nc2nccs2)n1 (configuration not stated) | 84.8 |
| COc1c(C)cnc(CN2CCC(N(C)C(C)C(N)=O)CC2)c1C (configuration not stated) | 78.2 |
| CNC(=O)c1ccc2c(c1)C1(CCN(CC(C)C)CC1)C(=O)N2 | -15.5 |
| Cc1noc(C)c1CN1CC[C@H]2C[C@H](c3ccncn3)O[C@@H]2C1 | -66.9 |
| O=C(NCCCN1CCCCC1)c1ccc(-n2ccc3ccccc32)s1 | 79 |
| CCC(O)Cn1cc(C2=CCN(Cc3ccc(OC)cc3)CC2)cn1 (configuration not stated) | 68.7 |
| COc1c(CNCCc2c[nH]c3cc(F)ccc23)c(C(C)C)nn1C | 59.7 |
| Cc1nc(-c2cc(Cl)cc3c2OC(CN)C3)c[nH]1 (configuration not stated) | 94.4 |
| O[C@@]1(CNCCCNc2cccnc2)CCCN2CCCC[C@@H]21 | -52.8 |
| COc1cc(C)c(CN2CCC3(CC2)[C@H](O)C[C@@H]3OCCN)cc1C | 77.2 |
| COc1cccc(C2SCC(=O)Nc3ccsc32)c1 (configuration not stated) | -108 |

| SMILES | INHIBITION [%] |
| --- | --- |
| CCN(CC)C(=O)C1CCC2(CCNCC2)CO1 (configuration not stated) | -31.8 |
| OC[C@@H]1[C@H]2CN(c3ccccn3)CCN2C[C@H]1c1ccccc1 | 41.3 |
| O=C(NC[C@H]1C[C@@H]2CCN1C[C@@H]2CN1CCOCC1)Nc1ccccc1 | -40.4 |
| O=C(NC[C@H]1C[C@@H]2CCN1C[C@@H]2CN1CCCC1)c1ccco1 | -62.4 |
| COc1cccc(CNc2cc(C)nc(-c3ccncc3)n2)c1OC | 89.3 |
| Cc1cc(-c2ccc(C(C)N3CCCCC3)cc2)cnc1N (configuration not stated) | 91 |
| CCN(CC)C(=O)c1ccc(NC(=O)CNc2ccc(Br)cc2F)cc1 | -171 |
| COCCNC(=O)[C@H]1C[C@@H]2CCN(Cc3ccncc3)C[C@H]2O1 | -49.6 |
| CCc1noc(C(C)N2CCNCC2)n1 (configuration not stated) | -31.4 |
| Cc1ccc(C(=O)N2C[C@@H]3CCN(C(C)C)C[C@@H]3C2)cn1 | -25 |
| Cc1nn(C)c(C)c1CCn1cncc1-c1ccc2c(c1)CC(C)N2C (configuration not stated) | 82.6 |
| CC(=O)C1(c2ccccc2)CCN(C(=O)c2ccc3nnnn3c2)CC1 | -106 |
| COc1ccccc1OCC(=O)N1CCN(Cc2noc(C)n2)CC1 | -68.9 |
| COc1ccnc(CN2CCCC(CCc3ccccc3)C2)c1OC (configuration not stated) | 90.1 |
| COc1c(Br)cc(Br)cc1CNC(C)Cn1cccn1 (configuration not stated) | 17.9 |
| O=C1CC[C@@H]2[C@@H](CCN2Cc2ccccn2)N1CC1CC1 | -65.4 |
| Cn1cc(CN2CCC3(CC2)C(=O)Nc2ccccc23)cn1 | -74.2 |
| Cc1cccc(NC(=O)N2CCC(CO)(Nc3ccccc3)CC2)c1 | -38.235 |
| CNC(=O)[C@H]1C[C@@H]2CCN(Cc3ccncc3)C[C@H]2O1 | -70.6 |
| c1ccc(O[C@@H]2CO[C@@]3(CCCN(CC4CCOCC4)C3)C2)nc1 | 3.78 |
| Cc1nc2c(c(NCc3nc4ccccc4s3)n1)CCNCC2 | 71.3 |

| SMILES | INHIBITION [%] |
| --- | --- |
| Fc1ccccc1-c1cc(N2[C@@H]3CC[C@H]2CNC3)n2nccc2n1 | -59 |
| O=C(c1ccncc1F)N1C[C@@H]2OCCN(CC3CC3)[C@@H]2C1 | -66.6 |
| COc1cccc(OCC(=O)N2CCCSCC2CN2CCOCC2)c1 (configuration not stated) | -105 |
| Cc1c(C(C)N)cnn1-c1cccc2ccccc12 (configuration not stated) | 74.5 |
| Cn1nc(-c2ccccc2)cc1[C@H]1CN2CC[C@H]1C[C@@H]2CNS(C)(=O)=O | 15 |
| CC(C)c1nccc([C@H]2C[C@@H]3CCN(Cc4ccoc4)C[C@H]3O2)n1 | -81.1 |
| CO[C@@H]1CCN(Cc2ccoc2)C[C@@H]1Cc1ccccc1 | 89 |
| CC(=O)N1CC[C@H]2N(C)CC[C@@]2(C(=O)Nc2cccnc2)CC1 | -36 |
| O=C(c1cc(F)cc(F)c1)N1C[C@H]2CNC[C@H]2C1 | 1.31 |
| O=C(Cc1ccccc1)N1CCC2(CCN2Cc2ccc(F)cc2)C1 (configuration not stated) | -12.1 |
| CCOCC(O)CN1CCN(C(=O)Cc2ccc3c(c2)CCO3)CC1 (configuration not stated) | -3.91 |
| Cc1ccc(-n2cnnn2)cc1NCC(=O)Nc1ccccc1Cl | 79.3 |
| O=C1CC2(CCN(Cc3ccncc3)C2)CN1c1cccc(F)c1 (configuration not stated) | -17.3 |
| CC[C@@H]1N(Cc2cccnc2)CCC[C@]12CCC(=O)N2C | -25.2 |
| O=S1(=O)CCC(n2cc(C3=CCN(CCN4CCCCC4)CC3)cn2)C1 (configuration not stated) | 12.6 |
| CN(C)c1nccc(N2CCO[C@H]3CN(Cc4ccco4)C[C@H]32)n1 | -22 |
| COc1cc(C2SCC(=O)Nc3[nH]ncc32)c(OC)c2c1OCO2 (configuration not stated) | -118 |
| CN(C)C(=O)CN1C[C@H]2CC[C@@H](C1)N(Cc1c(Cl)cncc1Cl)C2 | -33.6 |
| CN1CCO[C@@H]2CN(C(=O)c3ccc4ncccc4c3)CC[C@@H]2C1 | -46.1 |
| CCOC[C@@H]1CC[C@H]2[C@H](CCN2Cc2c(C)noc2C)O1 | -96.4 |

Source: ChEMBL document CHEMBL4513216, “Probing the Open Global Health Chemical Diversity Library for Multistage-Active Starting Points for Next-Generation Antimalarials” (ACS Infect Dis, 2020)
